The values that follow come from PubChem BioAssay (NCATS).

Records with an inconclusive call do not appear. Calls of active or inactive are those of the source. The call rests on the fitted dose curve; in most records, active means well fitted curve in the direction sought with a large enough effect; inconclusive means small, poorly fitted or top-dose-only effect, or another doubt; inactive means no such curve, though single readings can be large; an effect the other way counts as inactive or inconclusive.

Assay [1] has as its target Phospholipid hydroperoxide glutathione peroxidase GPX4 (Homo sapiens) (UniProt P36969). Briefly: Primary qHTS Assay for Inhibitors of Recombinant Selenoprotein Glutathione Peroxidase 4 (GPX4) (AID 1845192). Further: nearly all actives have a fitted effect of over 65% in size. Put shortly: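 Steps: GPX4 plus compound, 30 min RT; add GR/GSH/NADPH master mix; start with cumene hydroperoxide; read 340/450 nm fluorescence at 0 and 15 min. Finals were 200 nM GPX4, 1 mM GSH, 0.5 mM CHP, 0.5 mM NADPH, 100 nM GR.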
On the technique in general: qHTS replaces the single test concentration by a dilution series.

The target in assay [2] is Luciferin 4-monooxygenase (Photinus pyralis) (UniProt P08659). The assay is described as follows: Primary firefly luciferase (FLuc) qHTS assay for identification of artifact compounds. (AID 1845220). Further: nearly all actives have a fitted effect of over 60% in size. Put shortly: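 D-luciferin and ATP (10 uM each, final) in Tris acetate buffer pH 7.6 were incubated with compounds for 15 min at room temperature. The reaction was started with 10 nM Photinus pyralis luciferase and luminescence read after 5 min. Percent inhibition was fitted to a 4-parameter Hill equation.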

For assay [3], the system named is Nanoluciferase (engineered Oplophorus gracilirostris luciferase). Briefly: Primary Nanoluciferase (NLuc) qHTS assay for identification of artifact compounds. (AID 1845222). Further: potency means the concentration at half of the fitted maximal effect.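 On activity, negative = inhibition: series mostly up to about 54 µM; 0% = DMSO and -100% = no enzyme.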 Put shortly:
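Diluted conditioned medium from NLuc-expressing S16 cells treated with compounds for 15 min at room temperature, then Nano-Glo substrate added; luminescence read after 5 min. Percent inhibition versus no-enzyme and DMSO controls fitted to 4-parameter Hill equation.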

The nature of assay [4]: Primary redox qHTS assay for identification of artifact compounds. (AID 1845223).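 Further: 0% = DMSO and 100% = reference compound.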 The gist of the method:
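Redox-cycling detection via DTT (250 uM final) oxidation coupled to Amplex Red (25 uM)/HRP (250 mU/mL) in HBSS. 15 min preincubation plus 30 min after DTT, room temperature. Ex/Em 525/598 nm; 4-parameter Hill fit against DMSO and 10 uM DA3003.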

Assay [5] in a line: Primary fluorescence-based thiol-reactive (MSTI) qHTS assay for identification of artifact compounds. (AID 1845221). Further: nearly all actives have a fitted effect of over 65% in size. Further: potency means the concentration at half of the fitted maximal effect.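 On activity change, negative = thiol reactive: series mostly up to about 54 µM; thiol-reactive compounds lower the probe fluorescence signal.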 Put shortly: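 MSTI probe at 4 uM final in 2% DMSO/PBS pH 7.4; compounds, 1 h at room temperature in dark. Fluorescence Ex/Em 525/598 nm, normalised to Acetyl-MSTI and MSTI, fitted to 4-parameter Hill.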

Phospholipid hydroperoxide glutathione peroxidase GPX4 (Homo sapiens), sequence (P36969 whole entry, looked up): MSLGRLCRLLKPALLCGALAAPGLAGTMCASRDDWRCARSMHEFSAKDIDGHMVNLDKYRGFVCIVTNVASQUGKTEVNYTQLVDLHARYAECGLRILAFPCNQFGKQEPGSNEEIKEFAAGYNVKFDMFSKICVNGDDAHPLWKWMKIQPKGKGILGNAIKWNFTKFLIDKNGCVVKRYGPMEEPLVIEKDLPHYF

For `CC(=O)Nc1cccc2c1c(Sc1ccc(Cl)cc1)c(C)n2CC(=O)O`, the Potency entry in assay [1], in assay [2] and in assay [4] was “inactive” throughout. Also, the Potency in assay [3] was 10.7 µM (active).
In the case of `COc1cc(O)c2c(c1)C1(OC2=O)C(C)=CC(=O)C1O` (centres undefined), the Potency result in assay [1], in assay [2], in assay [3] and in assay [4] was “inactive” in each case.
Turning to `COc1cnc(-n2cnc(C)n2)c2[nH]cc(C(=O)C(=O)N3CCN(C(=O)c4ccccc4)CC3)c12`, the Potency entry in assay [5], in assay [3] and in assay [4] was “inactive” each time.
Take `CCc1cccc2c3c([nH]c12)[C@@](CC)(CC(=O)O)OCC3`: the Potency entry in assay [1], in assay [2], in assay [3] and in assay [4] was “inactive” each time.
In the case of `COC(=O)C1=CO[C@@H](O[C@@H]2O[C@H](CO)[C@@H](O)[C@H](O)[C@H]2O)C2C1CC(O)C2C` (some centres undefined), the Potency entry in assay [1], in assay [2], in assay [5], in assay [3] and in assay [4] was “inactive” each time.
For `OC[C@@]1(O)CO[C@@H](OC[C@H]2O[C@@H](OCc3ccccc3)[C@H](O)[C@@H](O)[C@@H]2O)[C@@H]1O`, the Potency result in assay [1], in assay [2], in assay [5], in assay [3] and in assay [4] was “inactive” throughout.
With `O=C(/C=C/c1ccc(O)cc1)OCC1OC(O)C(OC2OC(CO)C(O)C(O)C2O)C(O)C1O` (centres undefined), the Potency result in assay [1], in assay [2], in assay [5], in assay [3] and in assay [4] was “inactive” in each case.
On to `C/C(=C\CCC(C)(C)O)CCO[C@@H]1O[C@H](CO[C@@H]2O[C@@H](C)[C@H](O)[C@@H](O)[C@H]2O)[C@@H](O)[C@H](O)[C@H]1O`, for which the Potency entry in assay [1], in assay [3] and in assay [4] was “inactive” in each case.
Turning to `O=C(O)c1ccnc2cc(-c3nc4ccccc4n3CCN3CCCCC3)sc12`, the Potency result in assay [2], in assay [5], in assay [3] and in assay [4] was “inactive” each time.
With `COc1cc(/C=C/CO[C@@H]2O[C@H](CO)[C@@H](O)[C@H](O)[C@H]2O)cc(OC)c1O[C@@H]1O[C@H](CO)[C@@H](O)[C@H](O)[C@H]1O`, the Potency result in assay [1], in assay [2], in assay [3] and in assay [4] was “inactive” each time.
For the compound `CC(O)C(=O)/C=C/C=C/C(=O)OC1C=C2COC(=O)C2(O)C2(C)CCCC(C)(C)C12` (centres undefined), the Potency result in assay [1], in assay [2], in assay [3] and in assay [4] was “inactive” throughout.
With `O=C(O)c1cccc(CN2C(=O)/C(=C(\c3ccccc3)c3ccc(Cl)cc3)c3ccccc32)c1`, the Potency entry in assay [2] and in assay [3] was “inactive” in each case.
As for `OCC1=C[C@@H](O)[C@@H]2C=CO[C@@H](O[C@@H]3O[C@H](CO)[C@@H](O)[C@H](O)[C@H]3O)[C@H]12`, the Potency entry in assay [1], in assay [2], in assay [3] and in assay [4] was “inactive” each time.
Turning to `CCC(CC)CC1(C(=O)Nc2ccccc2SC(=O)C(C)C)CCCCC1`, the Potency result in assay [1], in assay [2], in assay [5], in assay [3] and in assay [4] was “inactive” each time.
For `CC(C)=CCC[C@](C)(O[C@@H]1O[C@H](CO[C@@H]2OC[C@H](O)[C@H](O)[C@H]2O)[C@@H](O)[C@H](O)[C@H]1O)[C@H]1CC[C@]2(C)[C@@H]1[C@H](O)C[C@@H]1[C@@]3(C)CC[C@H](O[C@@H]4O[C@H](CO)[C@@H](O)[C@H](O)[C@H]4O[C@@H]4O[C@H](CO)[C@@H](O)[C@H](O)[C@H]4O)C(C)(C)[C@@H]3CC[C@]12C`, the Potency entry in assay [1], in assay [2], in assay [5], in assay [3] and in assay [4] was “inactive” throughout.
Regarding `COc1ccc2[nH]c(S(=O)Cc3ncc(C)c(OC)c3C)nc2c1` (centres undefined), the Potency entry in assay [2], in assay [3] and in assay [4] was “inactive” in each case. The Potency in assay [5] is 11.9 µM (active).
For the compound `C[C@@H]1O[C@@H](O[C@@H]2[C@@H](O)[C@H](O[C@H]3[C@H](O[C@H]4CC[C@@]5(C)C(CC[C@]6(C)C5CC=C5[C@@H]7CC(C)(C)CC[C@]7(C(=O)O[C@@H]7O[C@H](CO)[C@@H](O)[C@H](O)[C@H]7O)CC[C@]56C)C4(C)C)O[C@H](C(=O)O)[C@@H](O)[C@@H]3O)OC[C@H]2O)[C@H](O)[C@H](O)[C@H]1O` (some centres undefined), the Potency entry in assay [1] is “inactive”. Also, in assay [2], the outcome is “inactive [at 11.6 µM]”. For the same compound, the activity change, negative = thiol reactive in assay [5] was 351% [at 11.5 µM] (inactive). In addition, the activity, negative = inhibition in assay [3] is 2.29% [at 11.6 µM] (inactive). Further, the redox activity (% of DA3003) in assay [4] is -4.9% [at 11.5 µM] (inactive).
Consider `CC1(C)CC[C@]2(C(=O)O)CC[C@]3(C)C(=CCC4[C@@]5(C)CC[C@H](O)C(C)(C)C5CC[C@]43C)C2C1` (some centres undefined), for which the Potency result in assay [1], in assay [2], in assay [5], in assay [3] and in assay [4] was “inactive” in each case.
Take `CN1CCCC1Cc1c[nH]c2ccc(CCS(=O)(=O)c3ccccc3)cc12` (centres undefined): the Potency entry in assay [1], in assay [2], in assay [5], in assay [3] and in assay [4] was “inactive” in each case.
In the case of `COc1ccc(O[C@@H]2O[C@H](CO)[C@@H](O)[C@H](O)[C@H]2O)cc1OC`, the Potency entry in assay [1], in assay [2], in assay [3] and in assay [4] was “inactive” in each case.
As to `COC(=O)C1C(O)CCC2CN3CCc4c([nH]c5ccccc45)C3CC21` (centres undefined), the Potency result in assay [1], in assay [2] and in assay [3] was “inactive” throughout.
`Cc1c(C)c(NCC(=O)N(C)C2CCN(Cc3ccc(C(N)=O)cc3)CC2)c(C)c(C)c1N`: the Potency entry in assay [1], in assay [3] and in assay [4] was “inactive” in each case.
Regarding `C[C@H](/C=C/[C@@]1(O)[C@H](C)CC(=O)CC1(C)C)O[C@@H]1O[C@H](CO[C@@H]2OC[C@@H](O)[C@H](O)[C@H]2O)[C@@H](O)[C@H](O)[C@H]1O`, the Potency result in assay [1], in assay [2], in assay [3] and in assay [4] was “inactive” in each case.
